# From ChEMBL document CHEMBL3988442, “University of Dundee, Small-Polar-MMV Screening Library” (2021)
# Molecular target: AMP-activated protein kinase, AMPK (Homo sapiens) (UniProt P54646+O43741+P54619+Q9UGJ0+Q9Y478+Q13131+Q9UGI9)
# Experiment: AMP-dependent Kinase enzyme assay. An in vitro enzyme assay that detects ADP turnover that is directly proportional to AMPK activity. This uses naive AMPK that is activated during the assay with MK-8722
# Format: functional
# Parameters: scale not given: direction of the effect not stated beside the values
# Settings: 30 µM
row,SMILES,Percent Effect
1,CC(=O)N[C@@H]1CN(C(=O)c2cccc(C(F)(F)F)c2)C[C@H]1O,5.07%
2,CCN(CC)C1CCN(c2ncnc3c2CCN(C(=O)C2CC2)C3)C1 (stereo not given),-3.94%
3,O=C(c1nnn(-c2ccccc2)n1)N(CCO)CCO,0.534%
4,CCCC1COCCN1Cc1ccc(S(=O)(=O)NC)cc1 (stereo not given),0.167%
5,Cc1cc(C(=O)NC(C)Cc2cccc(Cl)c2)n(C)n1 (stereo not given),10.6%
6,CN(Cc1ncc(-c2ccccc2C(=O)O)s1)c1ncccn1,-8.09%
7,CN(CCc1ccccn1)CCc1nccs1,0.423%
8,CCCC(=O)Nc1cnn(CC(=O)Nc2ccc(SC)cc2)c1,-33.2%
9,COc1cc(Cl)cc(CN2CCCC(N3CCCC3)C2)c1OC (stereo not given),4.91%
10,Cc1ncc(CNC(=O)NCC(C)Oc2ccccc2F)s1 (stereo not given),6.1%
11,COc1ncc(NCc2cc(C#N)cs2)cc1C(N)=O,6.61%
12,Cc1c(C(=O)N(C)C)cccc1N(C)S(C)(=O)=O,11.2%
13,CCCN1C(=O)[C@H]2CC[C@@H]1CN(S(=O)(=O)c1cccc(Cl)c1)C2,7.5%
14,COc1ccnc(CNc2nc(C)nc3ccsc23)c1,-0.808%
15,CNc1nc(C)c(C(=O)N2C[C@@H](C(=O)O)[C@H](C3CC3)C2)s1,3.27%
16,Cc1ccc(CCCC(=O)N2CC(=O)Nc3cccnc32)s1,2.25%
17,CC(=O)N1CCCC1CCc1ccnc(-c2cncnc2)c1 (stereo not given),22.4%
18,O=C(NCCn1ccnc1-c1cc2n(n1)CCCNC2)c1ccncc1,0.773%
19,O=C(NCCC1CN(C2CCCC2)CCO1)c1cc(=O)[nH]c(=O)[nH]1 (stereo not given),-0.888%
20,Cc1ccccc1NC(=O)CCNC(=O)c1ccoc1,-10.8%

row,SMILES,Percent Effect
1,COc1ccc(Cn2c(Cc3c(C)n[nH]c3C)n[nH]c2=O)cc1,-5.3%
2,c1csc(-c2noc(C3CNC3)n2)c1,8.02%
3,Cc1cnn(CCNCC(=O)N2CCN(c3ncccn3)CC2)c1,-6.6%
4,O=C(COc1ccc(Cl)cc1)NCc1nncn1C1CC1,-8.68%
5,COCCN(C)C(=O)NCCc1coc(-c2ccc(C)cc2)n1,-3.83%
6,CC(C)(C)NC(=O)c1cnc2n1CCCC2,0.336%
7,CCCc1nnc(N2CCC(N3CCCC3)CC2)o1,-4.2%
8,CC(Oc1ccc2c(c1)OCO2)C(=O)N1CCC(N2CCOCC2)CC1 (stereo not given),-2.63%
9,O=C(CCC1CCCN(C(=O)CCc2ccc(F)c(F)c2)C1)NC1CC1 (stereo not given),5.21%
10,CCN(CC)CCNCc1cc(O)c2cc(C)ccc2n1,0.484%
11,CCc1ccc(C(=O)NC2CCCN(c3ccn(C)n3)C2=O)o1 (stereo not given),-0.669%
12,CN(C)C(CNC(=O)c1[nH]nc(C2CC2)c1Br)C1CC1 (stereo not given),-3.39%
13,CN(Cc1ccncc1)Cc1cnn(-c2ccc(F)cc2)c1,11.6%
14,COCCCN1CC2(CCCN(CCn3cc(Cl)cn3)C2)CCC1=O (stereo not given),5.56%
15,O=C(CN1CC(c2ccccc2)CC1=O)N1CCC(c2ncc[nH]2)CC1 (stereo not given),2.5%
16,CCNc1ncc(C(=O)NCc2csc(C)n2)cn1,-2.12%
17,O=C(c1cnco1)N1CCC(Cc2cnc3ccccc3c2)CC1,18.4%
18,CC(C)c1ccc(/C=C/CC(=O)NC2CCS(=O)(=O)CC2)cc1,-2.16%
19,OCCC1(NCc2ccc(-n3cccn3)cc2)CCOCC1,-4.22%
20,COCC(=O)NCc1ccc(-c2ncncc2C(=O)N(C)C)cc1,5.99%
